What all share (experiment): protein-binding microarray (PBM); PBM: ~300 nM protein, 6 mM HEPES pH 7.8, 80 mM KCl, 0.5 mM EDTA, 0.5 mM EGTA, 6% glycerol, 35 ng/ul poly-dIdC, 1% milk, 1 h, room temperature; Ap Aiptasia and Nv Nematostella (sea anemones) / Co Capsaspora / Aq Amphimedon (sponge) / Dm Drosophila / Hu human; RHD is the Rel homology domain; high values mean tight binding
What all share (conditions): dsDNA, one strand shown

One experiment deals with T1, GST-Ap-NF-kB RHD (Exaiptasia pallida (Aiptasia), UniProt A0A913YAJ5 2-422).
T1 sequence: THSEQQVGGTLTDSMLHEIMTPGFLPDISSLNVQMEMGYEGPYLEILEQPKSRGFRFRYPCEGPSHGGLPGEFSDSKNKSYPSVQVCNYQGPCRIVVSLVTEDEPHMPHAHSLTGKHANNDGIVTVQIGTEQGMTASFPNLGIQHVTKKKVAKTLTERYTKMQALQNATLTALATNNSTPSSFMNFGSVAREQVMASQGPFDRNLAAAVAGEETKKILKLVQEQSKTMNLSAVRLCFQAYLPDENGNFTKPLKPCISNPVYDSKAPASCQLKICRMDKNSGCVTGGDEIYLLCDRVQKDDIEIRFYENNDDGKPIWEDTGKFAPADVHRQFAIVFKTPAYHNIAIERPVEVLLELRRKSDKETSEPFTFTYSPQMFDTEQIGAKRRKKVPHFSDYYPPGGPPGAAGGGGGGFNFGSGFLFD

Experiment [1] addresses T2, GST-Nv-NF-kB (Cys allele) (Nematostella vectensis, UniProt E5G601 2-411).
T2 sequence: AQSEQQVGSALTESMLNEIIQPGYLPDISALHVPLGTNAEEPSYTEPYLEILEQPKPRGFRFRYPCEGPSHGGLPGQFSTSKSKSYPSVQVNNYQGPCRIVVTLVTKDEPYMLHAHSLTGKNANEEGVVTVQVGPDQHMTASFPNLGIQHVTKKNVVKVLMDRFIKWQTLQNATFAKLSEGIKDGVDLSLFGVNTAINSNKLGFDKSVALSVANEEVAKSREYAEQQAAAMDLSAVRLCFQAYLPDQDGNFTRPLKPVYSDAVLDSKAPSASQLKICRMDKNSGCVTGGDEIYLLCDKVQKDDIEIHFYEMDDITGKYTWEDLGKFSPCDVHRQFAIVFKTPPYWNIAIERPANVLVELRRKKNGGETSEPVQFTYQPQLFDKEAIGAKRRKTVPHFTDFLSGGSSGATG

The next experiment deals with T3, GST-Co-NF-kB (Capsaspora owczarzaki, UniProt F1ARL5 200-546).
T3 sequence: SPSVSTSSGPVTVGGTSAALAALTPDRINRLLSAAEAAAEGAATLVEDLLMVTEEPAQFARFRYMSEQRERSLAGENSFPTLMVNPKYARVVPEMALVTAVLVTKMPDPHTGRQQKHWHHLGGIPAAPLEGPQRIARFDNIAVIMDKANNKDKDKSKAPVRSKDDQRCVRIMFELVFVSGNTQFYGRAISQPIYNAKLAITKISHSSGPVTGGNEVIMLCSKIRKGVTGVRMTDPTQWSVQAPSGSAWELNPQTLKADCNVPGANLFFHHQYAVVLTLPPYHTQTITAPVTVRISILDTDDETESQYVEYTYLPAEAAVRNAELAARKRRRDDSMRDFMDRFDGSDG

In another experiment the target is T4, GST-Dm-Relish (Drosophila melanogaster, UniProt Q94527 99-473).
T4 sequence: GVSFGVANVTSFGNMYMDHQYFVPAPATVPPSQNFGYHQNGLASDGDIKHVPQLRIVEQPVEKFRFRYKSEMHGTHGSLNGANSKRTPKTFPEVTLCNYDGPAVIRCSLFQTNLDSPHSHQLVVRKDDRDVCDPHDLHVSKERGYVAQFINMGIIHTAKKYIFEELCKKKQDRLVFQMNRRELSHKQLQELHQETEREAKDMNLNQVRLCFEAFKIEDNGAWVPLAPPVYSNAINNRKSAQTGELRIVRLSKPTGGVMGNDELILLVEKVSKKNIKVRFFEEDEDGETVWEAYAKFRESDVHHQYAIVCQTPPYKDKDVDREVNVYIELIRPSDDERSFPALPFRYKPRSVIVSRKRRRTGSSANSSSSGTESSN

A further experiment has as its target T5, GST-Aq-NF-kB (Amphimedon queenslandica, UniProt A9Y5G7 2-389).
T5 sequence: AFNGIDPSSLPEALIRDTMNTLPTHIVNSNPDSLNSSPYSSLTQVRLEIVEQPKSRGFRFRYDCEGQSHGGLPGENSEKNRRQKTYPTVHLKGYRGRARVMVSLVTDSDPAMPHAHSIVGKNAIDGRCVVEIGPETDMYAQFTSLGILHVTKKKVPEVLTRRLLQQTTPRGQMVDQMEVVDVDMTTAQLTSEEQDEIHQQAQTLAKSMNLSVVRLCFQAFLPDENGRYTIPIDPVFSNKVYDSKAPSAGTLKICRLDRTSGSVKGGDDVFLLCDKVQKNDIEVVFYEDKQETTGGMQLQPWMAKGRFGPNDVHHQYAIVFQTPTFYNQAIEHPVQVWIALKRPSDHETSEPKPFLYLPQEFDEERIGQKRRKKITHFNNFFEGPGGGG

The target of another experiment is GST-Hu-p50 (Homo sapiens, UniProt P19838 7-356).

Our source for the binding signal values is article PMC5700166.

GST-Hu-p50, sequence (P19838 7-356): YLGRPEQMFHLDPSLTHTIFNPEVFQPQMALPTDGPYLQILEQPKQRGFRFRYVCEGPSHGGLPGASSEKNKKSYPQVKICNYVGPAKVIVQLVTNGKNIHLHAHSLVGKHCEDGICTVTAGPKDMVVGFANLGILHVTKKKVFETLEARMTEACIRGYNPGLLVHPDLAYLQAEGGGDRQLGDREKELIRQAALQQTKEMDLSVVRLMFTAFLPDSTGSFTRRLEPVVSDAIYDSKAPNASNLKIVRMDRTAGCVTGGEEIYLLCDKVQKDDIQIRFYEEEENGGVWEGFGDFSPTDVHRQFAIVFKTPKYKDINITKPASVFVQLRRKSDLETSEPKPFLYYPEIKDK

As to “CCGATTAACATCAGAAGTCCCCCTGATGTTAATCGGGTCTTGATTCGCTTGACGCTGCTG”, the binding signal in the experiment with GST-Ap-NF-kB RHD stood at 7.95 z-score; in experiment [1], 7.32 z-score; with GST-Co-NF-kB, 5.95 z-score; with GST-Dm-Relish it was 7.74 z-score; with GST-Aq-NF-kB, 6.54 z-score; with GST-Hu-p50 it was 6.36 z-score.
Regarding “CCGATTAACATCAGACAACCCCCTGATGTTAATCGGGTCTTGATTCGCTTGACGCTGCTG”, the binding signal in the experiment with GST-Ap-NF-kB RHD amounted to 5.23 z-score; in experiment [1], 4.47 z-score; with GST-Co-NF-kB it was 1.95 z-score; with GST-Dm-Relish, 5.15 z-score; in the experiment with GST-Aq-NF-kB it was 4.98 z-score; in the experiment with GST-Hu-p50, 5.28 z-score.
Regarding “CCGATTAACATCAGGGGGGAACATGATGTTAATCGGGTCTTGATTCGCTTGACGCTGCTG”, the binding signal in the experiment with GST-Ap-NF-kB RHD was 6.4 z-score; in experiment [1], 4.35 z-score; in the experiment with GST-Co-NF-kB it was 9.73 z-score; with GST-Dm-Relish, 4.25 z-score; with GST-Aq-NF-kB it was 5.22 z-score; in the experiment with GST-Hu-p50, 5.4 z-score.
As for “CCGATTAACATCACAGAGTCCCCTGATGTTAATCGGGTCTTGATTCGCTTGACGCTGCTG”, the binding signal is 6.36 z-score with GST-Ap-NF-kB RHD; 4.8 z-score in experiment [1]; 2.26 z-score with GST-Co-NF-kB; 5.12 z-score with GST-Dm-Relish; 4.31 z-score in the experiment with GST-Aq-NF-kB; 5.59 z-score in the experiment with GST-Hu-p50.
On to “CCGATTAACATCAAATTTACCCCTGATGTTAATCGGGTCTTGATTCGCTTGACGCTGCTG”, for which the binding signal in the experiment with GST-Ap-NF-kB RHD came out at 3.29 z-score; in experiment [1], 3.57 z-score; with GST-Co-NF-kB it was 8.25 z-score; with GST-Dm-Relish, 3.85 z-score; with GST-Aq-NF-kB, 4.53 z-score; with GST-Hu-p50 it was 4.09 z-score.
Turning to “CCGATTAACATCACGGGAACTCCTGATGTTAATCGGGTCTTGATTCGCTTGACGCTGCTG”, the binding signal with GST-Ap-NF-kB RHD was determined as 3.24 z-score; in experiment [1], 2.3 z-score; with GST-Co-NF-kB it was 1.84 z-score; in the experiment with GST-Dm-Relish, 6.49 z-score; in the experiment with GST-Aq-NF-kB, 4.59 z-score; with GST-Hu-p50 it was 1.48 z-score.
Turning to “CCGATTAACATCACTAATCCCCCTGATGTTAATCGGGTCTTGATTCGCTTGACGCTGCTG”, the binding signal in the experiment with GST-Ap-NF-kB RHD came to 6.44 z-score; in experiment [1], 5.78 z-score; with GST-Co-NF-kB it was 5.81 z-score; with GST-Dm-Relish, 5.13 z-score; in the experiment with GST-Aq-NF-kB, 4.99 z-score; with GST-Hu-p50, 6.23 z-score.
For the sequence “CCGATTAACATCAGGAGATCCCCTGATGTTAATCGGGTCTTGATTCGCTTGACGCTGCTG”, the binding signal in the experiment with GST-Ap-NF-kB RHD worked out at 7.87 z-score; in experiment [1], 8.09 z-score; with GST-Co-NF-kB, 2.55 z-score; with GST-Dm-Relish, 8.66 z-score; with GST-Aq-NF-kB it was 8.6 z-score; with GST-Hu-p50, 5.88 z-score.
Take “CCGATTAACATCAAACCCCCCCTTGATGTTAATCGGGTCTTGATTCGCTTGACGCTGCTG”: the binding signal was found to be 6.49 z-score with GST-Ap-NF-kB RHD; 4.97 z-score in experiment [1]; 4.6 z-score in the experiment with GST-Co-NF-kB; 7.14 z-score in the experiment with GST-Dm-Relish; 5.59 z-score with GST-Aq-NF-kB; 5.38 z-score with GST-Hu-p50.
For the sequence “CCGATTAACATCAGGGGACTTCATGATGTTAATCGGGTCTTGATTCGCTTGACGCTGCTG”, the binding signal in the experiment with GST-Ap-NF-kB RHD was 6.7 z-score; in experiment [1], 5.76 z-score; in the experiment with GST-Co-NF-kB, 2.35 z-score; in the experiment with GST-Dm-Relish, 6.09 z-score; with GST-Aq-NF-kB it was 5.48 z-score; in the experiment with GST-Hu-p50, 5.72 z-score.
In the case of “CCGATTAACATCAGAAATTACCCTGATGTTAATCGGGTCTTGATTCGCTTGACGCTGCTG”, the binding signal with GST-Ap-NF-kB RHD was 3.88 z-score; in experiment [1], 6.24 z-score; with GST-Co-NF-kB, 2.87 z-score; with GST-Dm-Relish it was 4.39 z-score; with GST-Aq-NF-kB, 5.95 z-score; with GST-Hu-p50 it was 4.72 z-score.
For the sequence “CCGATTAACATCAGGGGGAACACTGATGTTAATCGGGTCTTGATTCGCTTGACGCTGCTG”, the binding signal in the experiment with GST-Ap-NF-kB RHD came to 6.57 z-score; in experiment [1] it was 5.66 z-score; with GST-Co-NF-kB, 8.64 z-score; with GST-Dm-Relish it was 6.58 z-score; with GST-Aq-NF-kB, 5.54 z-score; with GST-Hu-p50, 5.28 z-score.
For the sequence “CCGATTAACATCAAACTCCCCCGTGATGTTAATCGGGTCTTGATTCGCTTGACGCTGCTG”, the binding signal worked out at 6.89 z-score in the experiment with GST-Ap-NF-kB RHD; 5.44 z-score in experiment [1]; 7.66 z-score with GST-Co-NF-kB; 5.92 z-score with GST-Dm-Relish; 5.84 z-score in the experiment with GST-Aq-NF-kB; 6.48 z-score in the experiment with GST-Hu-p50.
